# From PubChem
# Not all results are given here.
# aSyn UTR act: Activators via SNCA 5'UTR binding, MLPCN; alpha-synuclein 5'UTR reporter, activators screen; AID 1814, 2009; activity score, % (tested at 7.5 µM), hits read low; actives 7.1% (n = 300,000); in the data active means activity score below about -60%
# Hits are given with their value; 0 = inactive.
SMILES,aSyn UTR act
Cc1nc(C)c(-c2csc(Nc3ncccc3C)n2)s1,-240.5
Cc1ccc(C)c(S(=O)(=O)N2CCN(Cc3ccc(O)c4ncccc34)CC2)c1,0
Clc1ccc(-c2nnc(SCc3ccon3)o2)c(Cl)c1,-69
C/C(=N\NC(=O)c1ccn(C)n1)c1ccc(NC(=O)c2cccc(F)c2)cc1,-85.7
Cc1ccc(NC(=S)c2nc3ccccc3[nH]2)c(C)c1,-116
NC(=O)c1c(NC(=O)c2cccnc2)sc2c1CCCCC2,-177
CCC(=O)N1CCc2nc(-c3ccccc3)sc2C1,-179
c1ccc(-c2nc3ccccc3o2)nc1,-70
C(=C/c1nccc2c1[nH]c1ccccc12)/c1ccc2c(c1)OCO2,-132
O=C(/C=C/c1ccco1)Nc1nc(-c2ccccc2)cs1,-250
OCC(O)/C=N/Nc1nc2ccccc2s1 (configuration not stated),-72
O=C(CSc1ncn(-c2ccccc2)n1)c1cccs1,-177
O=C1N=C(N2CCCCC2)SC1=C1CCCCC1,-89
COC(=O)c1sc(NC(=S)NC(=O)c2cccc(C)c2)nc1C,-143.8
Nc1cc(C(F)(F)F)ccc1C(=O)O,-62.3
CN(C)C(/C=C/Nc1ccc(F)cc1)=C(C#N)C#N,-63
CCCCOc1ccc(-c2ncc(Cl)cn2)cc1,-89
CCN1C(=Nc2ccc(Cl)cc2)SC/C1=C\C(=O)OC,-81
O=C(NOCc1ccccc1)c1ccccc1,-92
O=C(N/N=C/c1ccc(OCc2ccccc2)cc1)c1cc[n+](Cc2ccccc2)cc1,-76.6
Cc1ccc(-c2cc(C(=O)NCc3ccco3)no2)cc1,-154
O=C(Nc1ccc(-c2cn3ccccc3n2)cc1)c1ccco1,-209
O=c1[nH]c2ccccc2nc1/C=C/c1ccc(Cl)cc1,-227.2
CN1/C(=C/C=C(/C#N)C(N)=O)C(C)(C)c2ccccc21,-146
COCCn1c(C)cc(C(=O)CSc2nc3ccccc3c(=O)n2Cc2ccco2)c1C,-176
SMILES,aSyn UTR act
Cc1ccc(-c2nn(-c3ccccc3)cc2/C=N/n2c(-c3ccncc3)n[nH]c2=S)cc1,-85.9
Nc1ccccc1-c1nc2ccccc2[nH]1,-163
O=C(NCCc1c[nH]c2ccccc12)c1cc(Cl)c2c(c1)OCO2,-110
O=[N+]([O-])c1cccc(NN=Nc2ccccc2)c1,-129
CCCn1c(=O)c(C(=O)N/N=C/c2ccccc2F)c(O)c2ccccc21,-94.9
Nc1c(C(=O)c2cccs2)oc2ccccc12,-99
CCN1C(=S)SC(=O)C1=C1C=C(C)N(CCO)C(C)=C1,-165.2
Cc1ccsc1CN(C)C(=O)C1CCC(=O)N(CCc2cccc(F)c2)C1 (configuration not stated),-91
O=C(Nc1ccnc(-c2cccnc2)n1)c1ccc(Cl)c(Cl)c1,-63.3
COC(=O)CSc1nc2cc(OC)ccc2cc1C#N,-133
Cc1c(C(=O)NC(=S)NCC(C)C)oc2ccccc12,-191
O=C(O)c1ccc(N/N=C2/CCCc3ccccc32)cc1,-82
O=C(Nc1nc2ccc(F)cc2s1)c1cccs1,-223
O=C1C2C3C=CC(CO)(O3)C2C(=O)N1c1ccc(-c2ccccc2)cc1 (configuration not stated),-84.8
COCCNC(=O)C(c1ccncc1)N(C(=O)c1sc(C)nc1C)c1cccc(C)c1 (configuration not stated),-90.0
CC1CCc2onc(C(=O)NCc3ccco3)c2C1 (configuration not stated),-64
Cc1ccc(C(=O)Nc2cccc(C(=O)NCc3ccco3)c2)cc1,-72
COc1ccc(C(=O)N/N=C(/C)c2ccc(N3CCCCC3)cc2)cc1,-68
Cc1cc(C(=O)CSc2nnnn2C)c(C)n1C1CC1,-69
O=C(NCCC1CCCC1)c1cccs1,-69
CCC(C)(C)NC(=O)CCCSc1nc2ccccc2s1,-154
CCOC(=O)CN1C(=O)S/C(=C/c2cc(C)n(C)c2C)C1=O,-177.4
COc1ccc(NC(=O)c2cc3ccccc3cc2O)cc1,-118.6
Cc1ccc(/C=N/Nc2nc3ccccc3[nH]2)s1,-311.7
O=C(Nc1ccc(Cl)cn1)Nc1ccccc1F,-153
SMILES,aSyn UTR act
COC(=O)c1c(C)[nH]c(C(=O)CSc2ccc(Cl)cc2)c1C,-134
Nc1c(-c2cccs2)cnc2c(-c3ccc(F)cc3)cnn12,-165
Cc1ccc(NC(=O)C2C3CCCCC32)cc1[N+](=O)[O-] (configuration not stated),-99
COc1ccc2cc(C(=O)NCc3ccco3)c(=O)oc2c1,-93
CCc1ccc(-c2ccc(C(=O)O)cc2)nc1,-126.1
COC(=O)C(Cc1ccc(O)cc1)N1Cc2ccccc2C1=O (configuration not stated),-144.4
CCN(CC)c1nc(C)nc2c1cnn2CCc1ccccc1,-185
Oc1cccc2c(NC(=S)Nc3ccc(OC(F)F)cc3)cccc12,-138.1
Cc1cc(NC(=O)CC2CCCC2)ccc1Br,-123
Clc1ccc(-c2csc(N3CCOCC3)n2)cc1,-140
Cc1cc(Cl)ccc1OCc1cn2cccnc2n1,-124
C(=N\N=C\c1cccs1)/c1cccs1,-178
O=C(Nc1ccc(OCc2ccccc2Cl)cc1)c1cccnc1,0
CCc1ccc(OCC(=O)NCc2ccco2)c(Br)c1,-70
Cc1cccc(C(=O)O/N=C/c2c(N3CCOCC3)n(C)c3ccccc23)c1,0
CCCC[n+]1ccn(C2=C([O-])c3ccccc3C(=O)/C2=N\S(=O)(=O)c2ccc(Cl)cc2)c1,0
Cc1cc(O)c(C(=O)/C=C/c2ccc(C(C)C)cc2)c(=O)o1,-129.2
COc1ccccc1C(=O)n1nc(-c2ccccc2)nc1NCc1ccco1,-88
CC(=O)Nc1cccc(OCC(=O)Nc2sccc2C(N)=O)c1,-82
Nc1c(C(=O)O)cnc2c(-c3ccc(Cl)cc3)cnn12,-72
Cc1cccc(NC(=O)c2ccc3c(c2)OCCO3)n1,-84
CCOc1cc(CNc2ccc3c(c2)OCCO3)cc(Br)c1OCC(N)=O,-66
O=C(NC(=S)Nc1nc2ccc(F)cc2s1)c1ccco1,-171
Cc1cc(NC(=O)CSc2nc3ccccc3cc2C#N)no1,-158
CCC(=NCc1ccccc1)c1c(C(F)(F)F)[nH]n(-c2nc3ccccc3s2)c1=O,-111
SMILES,aSyn UTR act
CC1=NN(c2ccc(C)c(C)c2)C(=O)/C1=C\C=C\c1ccc([N+](=O)[O-])o1,0
Brc1ccc(-c2csc(/N=C/N3CCCC3)n2)cc1,-94.2
Cc1ccc(NC(=O)Nc2cccc(F)c2)nc1,-176
CC(C)(C)C(=O)NC(=S)NNC(=O)c1ccc(-c2ccccc2)cc1,0
Cc1ccc(N/C=C/C(=O)c2cccs2)cc1C,-180
O=C(Nc1ccccc1)NC1CCCCC1,-66
CCOC(=O)/C(=C\c1cccnc1)C(=O)c1cc(C(C)=O)c(Nc2ccccc2)s1,0
Brc1cccc(Nc2nc(-c3cccnc3)cs2)c1,-150
CC(C)NC(=O)CCc1nnc(Cc2cccc(C(F)(F)F)c2)o1,-95
Clc1ccc(OCc2noc(-c3ccsc3)n2)c(Cl)c1,-170
CCCOc1ccc(C(=O)NC(=S)Nc2nc3ccccc3s2)cc1,-246.8
COc1ccccc1N=Nc1[nH]c2ccc(C)cc2c1O,-168.8
COc1ccc(-c2csc(Nc3ncccn3)n2)cc1C,-76
CCC(CC)c1nnc(NC(=O)c2ccc3ccccc3n2)s1,-86
